Data from ChEMBL document CHEMBL3988442, “University of Dundee, Small-Polar-MMV Screening Library” (2021).
Out of some 69,000 compounds screened, about 950 (1.4%) showed an effect of 50% or more. The full list was thinned out, with strong results kept by preference.

What follows are molecules tested on Mycobacterium tuberculosis (assay: Cornell M. t heat shock assay; note: in the data most compounds retested in dose-response had high values).
Format: functional, organism-based
Parameters: dose or concentration left out as unconfirmed

| Structure (SMILES) | Percent Effect [%] |
| --- | --- |
| COCC(=O)Nc1nn(Cc2ccc(F)cc2)cc1Cl | -26.17 |
| Cl.Cn1nc(C2CCCN(Cc3cccs3)C2)c2nccnc21 (stereo unspecified) | 1.565 |
| Cc1cc(C(=O)NC2CCN(CC(N)=O)CC2)nn1C(C)(C)C | 61.29 |
| Cc1cc(C)n(CC2CCCN2C(=O)c2cccnc2N(C)C)n1 (stereo unspecified) | -10.54 |
| CC(C)n1ccnc1CN1CCCN(C(=O)CC2CCCO2)CC1 (stereo unspecified) | -7.243 |
| CC(C)Cc1cc(CN2C[C@H]3CC[C@@H]2CN(Cc2cscn2)C3)n[nH]1 | 107.7 |
| Cc1nc(CN2CCCC(N(C)CCCc3ccccc3)C2)no1 (stereo unspecified) | -1.488 |
| O=C(O)C(F)(F)F.c1cnc(NCc2nnn3c2CN(Cc2ccco2)CCC3)nc1 | -16.16 |
| Fc1ccc(CN2CCC(F)(F)C3(CCN(c4cnccn4)C3)C2)cc1.O=C(O)C(F)(F)F.O=C(O)C(F)(F)F (stereo unspecified) | 3.728 |
| CC(C)N1CCC2(C=C(C(=O)NC3CC3)c3ccccc32)CC1.O=C(O)C(F)(F)F | -2.25 |
| CCOCC1CN(C2CCCC2)Cc2cnn(CC3CCOCC3)c21.O=C(O)C(F)(F)F.O=C(O)C(F)(F)F (stereo unspecified) | -13.36 |
| CN(C)C(=O)c1ccc2c(c1)N(C)C(CC(=O)NCc1ncc[nH]1)CO2 (stereo unspecified) | -1.035 |
| Cc1nc(CN(C)C2CCN(Cc3nc4ccccc4s3)C2)no1 (stereo unspecified) | -21.16 |
| Cc1ccc(O[C@@H]2C[C@H]3CN(c4ncc(F)cn4)CCN3C2)cc1.O=C(O)C(F)(F)F.O=C(O)C(F)(F)F | 19.77 |
| COc1cccc(CN2CCC3(CC2)CCN(C(=O)[C@@H]2CCCO2)C3)c1.O=C(O)C(F)(F)F | -4.383 |
| COCCNC(=O)C[C@@H]1COC[C@H]2CN(CC3CCOCC3)C[C@@H]12.O=C(O)C(F)(F)F | -14.59 |
| CCN(CCNS(=O)(=O)C1CCOCC1)C(=O)OC(C)(C)C | -7.011 |
| Cc1n[nH]c(C(=O)NCc2ccnc(OCC(F)(F)F)c2)c1Br | 65.15 |
| CCC/N=c1/c(NC(=O)NCCOC)c(O)oc2ccccc12 | -14.33 |

| Structure (SMILES) | Percent Effect [%] |
| --- | --- |
| Cc1noc(C)c1CN1CCc2ncnc(-c3cccnc3)c2CC1.O=C(O)C(F)(F)F.O=C(O)C(F)(F)F | 12.88 |
| COc1ccccc1CN(CCCn1ccnc1)CC1CCOC1.O=C(O)CC(O)(CC(=O)O)C(=O)O (stereo unspecified) | 0.5182 |
| CN1CCCCc2c1nc1c(c2N)CCC1.O=C(O)c1cc([N+](=O)[O-])ccc1Cl | -19.05 |
| CN(CCCO)Cc1cc(Cl)ccc1OCC(O)CN1CCCCCC1 (stereo unspecified) | 44.14 |
| CCN1CC(C)(C)CN(C(=O)CCc2ccccc2)CC1=O | 22.76 |
| Cc1oncc1C(=O)N[C@@H]1CN(Cc2ccco2)C[C@@H]2CCCO[C@@H]21.O=C(O)C(F)(F)F | 4.265 |
| O=C(NC1CC1)c1cn(C2CCN(c3cc(C4CC4)ncn3)CC2)nn1 | 61.79 |
| CCN(C)c1ncnc2c1CCN(Cc1ccsc1)CC2.O=C(O)C(F)(F)F.O=C(O)C(F)(F)F | -17.94 |
| CNC(=O)c1cccc(CNC(C)c2cc(C)ccc2OC(F)F)c1 (stereo unspecified) | -18.66 |
| Cc1noc(C)c1CN1CC[C@H]2[C@H]1CCN2CC1CCOCC1.O=C(O)C(F)(F)F.O=C(O)C(F)(F)F | -9.429 |
| Cc1nn(C)c2nc(N(Cc3ccccn3)CC3CCCO3)sc12 (stereo unspecified) | -20.31 |
| CCc1cc(CN2C[C@H]3CC[C@@H]2CN(C2Cc4ccccc4C2)C3)on1 | 30.93 |
| O=C(O)C(F)(F)F.O=C(O)C(F)(F)F.O=C(O)c1c(-c2cccnc2)ncc2c1CCN(Cc1cccnc1)C2 | -14.58 |
| Cc1cc2n(n1)CCN(c1nc(N(C)C)nc3c1CCNC3)C2 | 7.698 |
| CCOC(=O)N1CC(=O)N(CCc2ccccc2)CC(O)C1 (stereo unspecified) | 15.03 |
| CN1CCc2nc(C3CCN(C(=O)CCC4CCCC4)CC3)ncc2C1 | 104.5 |
| Cc1nc(CN2CCc3nc(NC(C)C)nc(C)c3C2)cs1 | 99.63 |
| COc1ccc(CNCc2ccnc(N3CCCC3)c2)c(OC)c1.Cl | 15.53 |
| CS(=O)(=O)N[C@@H]1CN(C(=O)c2cccnc2)[C@@H]2CCCO[C@@H]21.O=C(O)C(F)(F)F | -22.75 |

| Structure (SMILES) | Percent Effect [%] |
| --- | --- |
| O=C(Nc1ccccc1)N1C(CO)[C@]2(O)CC[C@H]1CC2 (stereo partly specified) | -13.23 |
| CCCNC(=O)NC(=O)CNC(C)(C)c1ccc2c(c1)OCO2 | -10.73 |
| CCN(CC)c1nc(Nc2cccc(C(=O)O)c2)nc2ccccc12 | -2.465 |
| O=C(NC[C@]12COC[C@H]1CN(Cc1cccnc1)C2)C1CCC1.O=C(O)C(F)(F)F.O=C(O)C(F)(F)F | 24.22 |
| CCn1nc(C)c(CN(CCCN(C)C)Cc2ccccn2)c1C | -9.336 |
| CSCCC1c2nc[nH]c2CCN1Cc1ccccc1C(F)(F)F (stereo unspecified) | -11.51 |
| COCCCNC(=O)c1cn(C(C)(C)C)c2ncccc12 | 50.28 |
| Cc1noc(C)c1C(=O)N1Cc2ncn(C)c2C(COCC(C)C)C1.O=C(O)C(F)(F)F (stereo unspecified) | 10.61 |
| Cc1nc(CNCC2CN(C)CCO2)cs1 (stereo unspecified) | -7.018 |
| CC(NCCc1nccn1Cc1ccccc1)c1cccs1 (stereo unspecified) | 34.94 |
| O=C(C1NCCc2[nH]cnc21)N1CCC2(CC1)CNc1ccccc12 (stereo unspecified) | 80.65 |
| O=C(Cc1ccsc1)N1C[C@@H]2CN(Cc3ccoc3)CCO[C@@H]2C1.O=C(O)C(F)(F)F | -1.836 |
| CN1CCCCC1c1ncc2c(n1)CCN(Cc1ccc(Cl)c(F)c1)C2 (stereo unspecified) | 103.7 |
| COCC(=O)N1CCC2(CC1)CNc1ccc(F)cc12.O=C(O)C(F)(F)F | -6.982 |
| Cl.Cl.O=C(N[C@@H]1CN[C@H]2CCCO[C@H]21)c1cccnc1 | -32.33 |
| O=C(NC1CCCC1)[C@@H]1CN(Cc2nccs2)C[C@H]2OCC[C@H]21.O=C(O)C(F)(F)F.O=C(O)C(F)(F)F | -17.32 |
| O=C(NCC1CC1)C1CN(Cc2ccncc2)Cc2ccnn2C1.O=C(O)C(F)(F)F.O=C(O)C(F)(F)F.O=C(O)C(F)(F)F (stereo unspecified) | -17.14 |
| Cn1cnc(S(=O)(=O)N2CC3(CCN(CC4CC4)C3)C2)c1.O=C(O)C(F)(F)F.O=C(O)C(F)(F)F | 2.143 |
